Screens deposited in PubChem by National Center for Advancing Translational Sciences (NCATS).
IP6K1 inh – IP6K1 kinase inhibition; activity change, % (series mostly up to about 58 µM); AID 1645851; IP6K1 kinase, ADP-Glo luminescence, 2 h; hits give low values; 140,000 compounds, 0.81% hits; in the data active means activity change below about -25%
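ADP-Glo luminescence measures ADP made by human IP6K1 during a 2 h RT reaction with ATP/IP6 (mix at 1.3 mM/130 uM); top library doses 57.5 and 19.1 uM final.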
KDM5B inhibitor – KDM5B demethylase inhibition | Potency, µM (highest dose often 57.7 µM), hits mostly inhibitors | KDM5B demethylase, FDH-coupled NADH fluorescence (FDH is formaldehyde dehydrogenase) | 220,000 compounds, 2.6% hits | Q9UGL1; active means well fitted inhibition curve with a large enough effect; inconclusive means small, poorly fitted or top-dose-only effect; inactive means no such curve, though single readings can be large or run the other way; further: nearly all actives have a fitted effect of over 70% in size
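qHTS format, multiple compound concentrations. Buffer 50 mM HEPES pH 7.5/0.01% Tween-20; 200 nM KDM5BΔAP final; 10 min compound preincubation; substrate-mix levels 12.5 µM peptide, 25 µM α-KG, 0.25 mM NAD⁺; 30 min RT; ΔRFU.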
Large screens that a line does not name were inactive. Only some compounds are listed: those with a hit (about 2.8% of all), similar ones and a draw of the others.

CN(C)C(=O)c1c[nH]c2cccnc12	KDM5B inhibitor 126µM
CCn1nc(C(=O)OCCOc2ccccc2)c2ccccc2c1=O	none (no result: IP6K1 inh)
Cc1cccc(-c2nc3cc(NC(=O)c4ccccc4F)ccc3o2)c1	none (no result: IP6K1 inh)
CC(C)Cc1noc(-c2ccc(N3CCCC(C(C)(C)O)C3)nc2)n1 (stereo not drawn)	KDM5B inhibitor inconclusive
Cn1cc(CN2CCN(c3cnccn3)CC2)c(-c2ccc(C3CCCCC3)cc2)n1	KDM5B inhibitor 28.2µM
O=C1c2cnc(-c3cc4ccccc4o3)nc2OCCN1Cc1ccccc1	none
Cc1ccc(-c2nc(C(=O)NCc3ccc4c(c3)OCO4)no2)cc1	none
COc1ccc2cc(C(=O)N3CCN(C)CC3)[nH]c2c1	none (no result: IP6K1 inh)
COCCN(C)C(=O)c1ccc2c(c1)C1(CCN(C)C1)CN2CC1CC1 (stereo not drawn)	KDM5B inhibitor inconclusive
Cc1ccc(NC(=O)C2CC(=O)N(c3n[nH]c4cccc(F)c34)C2)cc1C (stereo not drawn)	KDM5B inhibitor 18µM
COc1ccc(C2Cn3nnc(-c4noc(-c5cc(F)ccc5Cl)n4)c3CO2)cc1 (stereo not drawn)	none
Cc1nnc2n1CCC(NC(=O)c1cnco1)CC2 (stereo not drawn)	none
CN1C(=O)CCC2(CNC(=O)c3ccncc3)CCC=C12 (stereo not drawn)	KDM5B inhibitor inconclusive
O=C(c1ccsc1)N1CCCC2(C1)Nc1cccnc1NC2=NC1CCCC1 (stereo not drawn)	KDM5B inhibitor 8.91µM
CCc1nnc(NC(=O)C2CC(=O)N(c3ccc(Br)c(C)c3)C2)s1 (stereo not drawn)	none (no result: IP6K1 inh)
O=C(NCc1ccc(F)cc1Cl)c1noc(-c2ccc3c(c2)OCO3)n1	KDM5B inhibitor 31.6µM
OCCC1CN(c2cc(C(F)(F)F)ccn2)CCN1CC1CCCCC1 (stereo not drawn)	KDM5B inhibitor 22µM
O=C(c1ccc2nccn2c1)N1CCN(c2ccc(F)cc2)CC1	KDM5B inhibitor inconclusive
O=c1c2nc(NCCOc3ccccc3)ccc2ncn1Cc1ccccc1	KDM5B inhibitor inconclusive
COc1cccc2sc(NC(=O)c3ccc4c(c3)OCCO4)nc12	none
COC(=O)[C@H](NC(=O)[C@@H]1[C@@H](NC(=O)Nc2ccc(F)cc2F)CCN1C(=O)c1cccn1C)C(C)C	none
COc1ccc(OC)c(NC(=O)CSc2nc3c(c(=O)n2C)SCC3)c1	none (no result: IP6K1 inh)
Cn1nc(C2CCNC2)c2c(C(=O)NCc3ccncc3)cc(C3CC3)nc21 (stereo not drawn)	KDM5B inhibitor inconclusive
O=C(NC1CC1)[C@@H]1C[C@H](Oc2ccccc2)CN1C(=O)C1CCC1	none
CCc1ccc(CNC(=O)c2noc(-c3ccc4c(c3)OCO4)n2)cc1	KDM5B inhibitor inconclusive
COc1ccc(-c2cc(C(=O)NCc3c(C)cc(C)[nH]c3=O)c3c(c2)N(C)CCO3)cc1	KDM5B inhibitor 32µM
Cc1nnn2c(C(=O)NCc3ccc(Cl)cc3)cccc12	KDM5B inhibitor 35.5µM
COc1cccc(-c2ccc3c(n2)CN(CC(=O)N2CCCC2)C(=O)CO3)c1	KDM5B inhibitor inconclusive
Cc1cccc(C)c1-c1nc(C(=O)NCc2ccc3c(c2)OCO3)n2ccccc12	KDM5B inhibitor 28µM
CCC(CC)C(=O)Nc1ccc([C@@H](O)[C@H]2COCC(=O)N2CC)cc1	none
CCCC[S+](=O)([O-])N1CCC2(CC1)[C@H](C(=O)OCC)[C@@H](OC)C(=O)N2C	none (no result: KDM5B inhibitor)
CCOc1cccc(/C=C(/C#N)c2ccccn2)c1OC(F)F	none (no result: IP6K1 inh)
Cc1cnc(CC2CCN(C(=O)C3CCC3)C2)n1C(C)C (stereo not drawn)	none
COc1ccccc1-c1nccc2c(=O)cc(N3CCOCC3)oc12	KDM5B inhibitor inconclusive
COc1ccc(-c2nnc3ccc(N4CCC(c5ccccc5)CC4)nn23)nc1	KDM5B inhibitor 35µM
O=C(Nc1cccc(-c2ccc(N3CCOCC3)nn2)c1)Nc1cccc(C(F)(F)F)c1	none
COc1cccc(CN2Cc3nc(-c4cc(Cl)ccc4OC)ccc3OCC2=O)c1	KDM5B inhibitor 35µM
O=C(c1nc(-c2cccc(C(F)(F)F)c2)c2ccccn12)N1CCOCC1	KDM5B inhibitor 28.2µM
COCC(=O)N[C@@H]1CN(Cc2ccncc2)C[C@H]1CN(C)C	KDM5B inhibitor 25µM
COCCN1Cc2ccc(Nc3cccnc3)nc2C(C)(C(=O)NCc2ccncc2)C1 (stereo not drawn)	KDM5B inhibitor 25µM
CNC(=O)[C@@H]1CN(C(=O)c2ccc3cc[nH]c3c2)C[C@H]1C1CCN(C)CC1	KDM5B inhibitor 20µM
O=C(c1nccs1)c1cccnc1N1CCNCC(O)C1 (stereo not drawn)	KDM5B inhibitor 10µM
COc1cc(F)ccc1-c1ccnc2ncnn12	KDM5B inhibitor 25µM
CN1Cc2ccc(NCc3ccccc3)nc2C(C)(C(=O)NCc2ccc3c(c2)OCO3)C1 (stereo not drawn)	KDM5B inhibitor inconclusive
Cc1ccc(Sc2cc(C)nc(N)n2)cc1	none (no result: IP6K1 inh)
COc1cccc(C(=O)NCc2nnc3cc(-c4nc(C)no4)ccn23)c1	KDM5B inhibitor 28.2µM
Fc1ccccc1-c1nc(NCc2ccccc2)c2ccccc2n1	none (no result: IP6K1 inh)
CC(C)CCN1CCc2c(n(Cc3cccnc3)n(CCc3ccccc3)c2=O)C1	KDM5B inhibitor 32µM
O=C(c1cc(F)ccc1F)N1CCC(n2cc(-c3nc(-c4ccccc4)no3)nn2)C1 (stereo not drawn)	none
O=C(c1nc2sccn2c1-c1cccc(C(F)(F)F)c1)N1CCOCC1	none (no result: KDM5B inhibitor)
CN(C)C[C@@H]1CN(C2CCOCC2)C[C@H]1NC(=O)c1ccc2ccccc2n1	KDM5B inhibitor inconclusive
COc1cccc(-c2cc3c(=O)n(CCNC(=O)Cc4ccc(F)cc4)ccn3n2)c1	none
CCN(CC)CCNC(=O)C1(O)c2cc(Br)ccc2NC(=O)N1c1ccc(Cl)cc1 (stereo not drawn)	none (no result: IP6K1 inh)
O=C(Nc1ccc(F)cc1)c1cnn2ncccc12	KDM5B inhibitor inconclusive
Cc1nc(-c2ccc(Cl)cc2)n(CC(=O)Nc2cccc(C(F)(F)F)c2)c(=O)c1CCO	none
Cc1ccc2cc(CCC(=O)NCCCN3CCCC3=O)c(=O)[nH]c2c1	KDM5B inhibitor inconclusive
Cc1cn2nc(-c3nc(C4CCCN(C(=O)c5ccccc5F)C4)no3)cc2c(=O)[nH]1 (stereo not drawn)	KDM5B inhibitor 28.2µM
Cc1cnc(-c2ccccc2)n1C1CCN(C(=O)NCc2ccccc2)C1 (stereo not drawn)	none (no result: KDM5B inhibitor)
O=C1CC2(CCN(S(=O)(=O)c3ccccc3)CC2)Oc2ccccc21	KDM5B inhibitor 28µM
CC1(C(=O)NC2CCOCC2)CCCc2cnc(NCc3ccccc3)nc21 (stereo not drawn)	KDM5B inhibitor 39.8µM
COCCCNC(=O)c1ccc2c(c1)C(O)CCCCCN2CCOC (stereo not drawn)	KDM5B inhibitor inconclusive
Cn1c(C(=O)NCc2ccc(F)cc2)cc2c(=O)n(C)c3ccccc3c21	none
CN1CCN(c2ccc3ncc(Nc4ccccc4-c4ccccc4)n3n2)CC1	KDM5B inhibitor inconclusive
O=C1c2cnc(-c3ccc(F)cc3F)nc2OCCN1Cc1ccc(F)cc1F	none
Cc1c(C)n(Cc2ccccc2)c2ccc(C(=O)NCc3ccc(OC(C)C)cc3)cc12	KDM5B inhibitor inconclusive
CCCCN(CCCNC(=O)c1cc(Nc2ccc(OC)cc2OC)nc2ccccc12)Cc1ccccc1	KDM5B inhibitor inconclusive
Cc1ccc(-c2nnc3ccc(N4CCN(Cc5ccccc5)CC4)nn23)nc1	KDM5B inhibitor 35µM
Cc1cc(C)c(CNC(=O)c2cc(-c3cnn(C)c3C)cc3c2OCCN3C)c(=O)[nH]1	KDM5B inhibitor 32µM
